Bead autofluor: counter-screen for toxin protease inhibitors: compound fluorescence. fluorescence intensity (no concentration beside the values). compound autofluorescence counterscreen, microsphere flow cytometry; active compounds read high. actives 3.1% (n = 360,000); in the data active = fluorescence intensity above about 16000; inconclusive = no clear call, values can overlap the other calls
BoNT-A LC inh2: BoNT A light chain protease inhibition; multiplex microsphere protease substrate cleavage, flow cytometry; inhibition, % at 10 µM; actives 0.17% (n = 360,000)
BoNT-F LC inh: blocks Botulinum neurotoxin F light chain protease; AID 588497; inhibition, % at 10 µM; actives 0.22% (n = 360,000); Multiplex microsphere protease cleavage assay, flow cytometry; in the data active = inhibition above about 35%, passing the limit was not always enough; inconclusive = no clear call, values can overlap the other calls
Anthrax LF inh2: anthrax lethal factor protease inhibition. P15917. actives 0.12% (n = 360,000). inhibition, % at 10 µM. multiplex microsphere protease cleavage assay, LF. AID 588501
Target sequence (P15917 whole entry, looked up): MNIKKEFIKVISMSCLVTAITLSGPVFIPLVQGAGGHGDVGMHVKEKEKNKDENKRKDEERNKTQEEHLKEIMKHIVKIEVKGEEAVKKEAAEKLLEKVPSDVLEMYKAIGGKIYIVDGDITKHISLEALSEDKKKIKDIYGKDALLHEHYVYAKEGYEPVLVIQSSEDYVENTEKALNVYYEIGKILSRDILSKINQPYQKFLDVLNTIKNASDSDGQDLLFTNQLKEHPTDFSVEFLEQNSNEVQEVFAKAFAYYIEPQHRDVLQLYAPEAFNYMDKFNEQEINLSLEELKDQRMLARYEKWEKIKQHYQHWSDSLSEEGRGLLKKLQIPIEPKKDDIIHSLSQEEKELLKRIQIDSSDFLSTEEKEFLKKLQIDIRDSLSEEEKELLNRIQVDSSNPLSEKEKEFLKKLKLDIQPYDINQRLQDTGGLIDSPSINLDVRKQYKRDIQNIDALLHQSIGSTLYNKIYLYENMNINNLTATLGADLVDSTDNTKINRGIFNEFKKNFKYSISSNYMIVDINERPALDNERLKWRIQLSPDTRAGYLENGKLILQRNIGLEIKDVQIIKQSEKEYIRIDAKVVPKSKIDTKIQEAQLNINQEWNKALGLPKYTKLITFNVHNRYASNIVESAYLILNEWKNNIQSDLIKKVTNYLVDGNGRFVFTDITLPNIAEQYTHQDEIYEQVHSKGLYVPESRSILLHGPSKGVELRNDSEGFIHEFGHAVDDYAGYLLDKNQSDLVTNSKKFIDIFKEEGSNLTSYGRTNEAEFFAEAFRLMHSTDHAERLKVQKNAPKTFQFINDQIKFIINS
MazF activator: increases E. coli MazEF RNase cleavage of RNA; P0AE70; FAM/BHQ RNA-DNA oligo cleavage fluorescence, 5 h; actives 0.32% (n = 350,000); activation, % at 20 µM; in the data active = activation above about 50%
BoNT-A LC CP1: blocks botulinum neurotoxin A light chain protease. AID 602139. inhibition, % at 10 µM. shares compounds with BoNT-F LC inh. multiplex microsphere protease assay, flow cytometry. actives 3% (n = 720); in the data active = inhibition above about 32%
BoNTF LC inh 1: inhibitors of Botulinum neurotoxin F light chain protease; shares compounds with BoNT-F LC inh; multiplex microsphere protease cleavage assay, flow cytometry; inhibition, % at 10 µM; 720 tested, under 10 active; AID 602140; call rule not given here
LF protease CP1: blocks anthrax lethal factor protease; shares compounds with BoNT-F LC inh; multiplex microsphere protease cleavage assay, LF; inhibition, % at 10 µM; 720 tested, under 10 active; call rule not given here
Each line names hits and unclear results; the compound was inactive in the other large screens (follow-up assays come after a bar, where shown). A selection: hits, their analogues and other compounds. The true share with any hit is near 3.7%. Cut-off read from the data, not from the text of the source, unless noted: active = inhibition above about 30%; inconclusive = no clear call, values can overlap the other calls; inactive = below that.

Cc1cc(C)c2[nH]c(=O)c(C(c3nnnn3C(C)(C)C)N(Cc3ccco3)CC3CCCO3)cc2c1 (stereo not drawn)	Bead autofluor 20853 | BoNT-A LC CP1 inactive | BoNTF LC inh 1 inactive | LF protease CP1 inactive
O=C(NCc1ccco1)c1ccc(S(=O)(=O)c2cccc(S(=O)(=O)N3CCOCC3)c2)cc1	BoNT-F LC inh 38.2 | BoNT-A LC CP1 inactive | BoNTF LC inh 1 inactive | LF protease CP1 inactive
CCN1C(=S)SC(=O)C1=C1C=C(C)N(Cc2ccco2)C(C)=C1	none
CSc1nnnn1-c1c(C)cccc1C	none
COc1cc(C(=O)NCc2ccc3[nH]c(C)cc3c2)cc(OC)c1OC	BoNT-A LC inh2 53 | BoNT-A LC CP1 inactive | BoNTF LC inh 1 inactive | LF protease CP1 inactive
Cc1cc(C)c(C(O)c2ncc(-c3cccc4ccccc34)[nH]2)c(C)c1 (stereo not drawn)	none (no result: MazF activator)
O=S(=O)(SC1=NCCN1)c1ccccc1	none
C[N+](C)(C)CCNC(=O)c1ccccc1	none (no result: MazF activator)
C=CCn1c(O)c(N=Nc2ccccc2[N+](=O)[O-])c2ccccc21	none
O=C(NCCNC(=O)c1ccccc1)c1ccccc1	none
COC(=O)c1c(NC(=O)c2ccccc2[N+](=O)[O-])sc2c1CC(C)(C)NC2(C)C	BoNT-F LC inh 70, Anthrax LF inh2 34 | BoNT-A LC CP1 inactive | BoNTF LC inh 1 inactive | LF protease CP1 inactive
CCCCCC(=O)Nc1ccc(S(=O)(=O)Nc2cc(OC)nc(OC)n2)cc1	BoNT-F LC inh 39.4 | BoNT-A LC CP1 inactive | BoNTF LC inh 1 inactive | LF protease CP1 inactive
Cc1onc(-c2ccccc2)c1C(=O)N(C)CC(=O)Nc1ccc(F)c(F)c1F	none
CC1(C(=O)NS(=O)(=O)C2CC2)CCCN(C(=O)c2ccccc2OC(F)(F)F)C1 (stereo not drawn)	none (no result: MazF activator)
COC(=O)[C@]12CCCCC=C1N(CCC1=CCCCC1)C(=O)[C@H](CC(=O)NCc1cccc(C(F)(F)F)c1)C2	none (no result: MazF activator)
O=C(Nc1ccc(F)cc1)C1CCN(C(=O)NCc2ccccc2)CC1	Anthrax LF inh2 33 | BoNT-A LC CP1 inactive | BoNTF LC inh 1 inactive | LF protease CP1 inactive
Cc1ccc(C(=O)Nc2ccccc2C(=O)O)cc1S(=O)(=O)NCc1ccccc1	none
Clc1ccc(C(Cn2ccnc2)OCc2c(Cl)cccc2Cl)c(Cl)c1 (stereo not drawn)	none
COC(=O)CCC(=O)Nc1ccc(S(=O)(=O)Nc2cc(OC)nc(OC)n2)cc1	none
Cc1ccc2nc(C3CCCN(C(=O)NCc4ccccc4)C3)[nH]c2c1 (stereo not drawn)	none
CC1(C)C2CCC(CN=C(N)CSS(=O)(=O)O)C1C2 (stereo not drawn)	none
O=C(Cc1ccc(-c2ccccc2)cc1)NCCN1CCOCC1	none
COc1ccc(C(=O)NCc2ccc3[nH]c(C)cc3c2)cc1OC	BoNT-A LC inh2 65 | BoNT-A LC CP1 inactive | BoNTF LC inh 1 inactive | LF protease CP1 inactive
Cc1cc2cc(CNC(=O)Cc3ccc([N+](=O)[O-])cc3)ccc2[nH]1	BoNT-A LC inh2 58.4 | BoNT-A LC CP1 inactive | BoNTF LC inh 1 inactive | LF protease CP1 inactive
COc1ccccc1C(=O)NC(CCSC)C(=O)OCC(=O)N1CCCC1=O (stereo not drawn)	none
CCn1c(C)c(C(C)=O)c(N2CCN(c3ccccc3)CC2)nc1=S	BoNT-A LC inh2 46.3 | BoNT-A LC CP1 inactive | BoNTF LC inh 1 inactive | LF protease CP1 inactive
CC1Cc2ccccc2N1C(=O)CCS(=O)(=O)c1cccs1 (stereo not drawn)	none
CCCS(=O)(=O)NC(=O)C1(C)CCN(C(=O)c2cc(C)oc2C)C1 (stereo not drawn)	none (no result: MazF activator)
O=C(c1cccs1)c1ccc(-c2cccs2)s1	BoNT-A LC inh2 33, Anthrax LF inh2 35 | BoNT-A LC CP1 inactive | BoNTF LC inh 1 inactive | LF protease CP1 inactive
Nc1nc2ccccc2n1CCOc1ccc(F)cc1	BoNT-F LC inh 42 | BoNT-A LC CP1 inactive | BoNTF LC inh 1 inactive | LF protease CP1 inactive
Cc1cc2cc(CNC(=O)Cc3ccc([N+](=O)[O-])cc3)ccc2n1C	BoNT-A LC inh2 76.8 | BoNT-A LC CP1 inactive | BoNTF LC inh 1 inactive | LF protease CP1 inactive
Cc1cc2cc(CNC(=O)CCC(=O)O)ccc2n1C	none | BoNT-A LC CP1 inactive | BoNTF LC inh 1 inactive | LF protease CP1 inactive
CC(C)(C)NC(=O)COc1ccc(CNn2nnnc2N)cc1	none
O=C1CNC(=S)N1c1nc2ccccc2s1	BoNT-F LC inh inconclusive, Anthrax LF inh2 32.2 | BoNT-A LC CP1 inactive | BoNTF LC inh 1 inactive | LF protease CP1 inactive
CSc1nnc2c(n1)c(C)nn2-c1cccc(C)c1	BoNT-A LC inh2 68.8, Anthrax LF inh2 52.9 | BoNT-A LC CP1 33.3 | BoNTF LC inh 1 inactive | LF protease CP1 inactive
CS(=O)(=O)N(CC(=O)N1CCOCC1)c1ccccc1	BoNT-F LC inh inconclusive, Anthrax LF inh2 44.7 | BoNT-A LC CP1 inactive | BoNTF LC inh 1 inactive | LF protease CP1 inactive
COc1cccc(CNC(=O)[C@@H]2CCCN2C(=O)[C@H]2CCCCN2)c1	none (no result: MazF activator)
O=S(=O)(Nc1ccc2oc(-c3ccccc3)nc2c1)c1ccccc1	none
O=C(NCc1cccc(F)c1)Nc1nnc([C@H]2C[C@H](O)[C@@H](CO)O2)s1	none (no result: MazF activator)
COc1ccccc1-c1nc2cc3ccccc3cc2nc1-c1ccccc1	BoNT-A LC inh2 48 | BoNT-A LC CP1 inactive | BoNTF LC inh 1 inactive | LF protease CP1 inactive
COc1ccc(-n2c(C)nc(N)c2C(=O)c2ccccc2)cc1	BoNT-F LC inh inconclusive, Anthrax LF inh2 56.3 | BoNT-A LC CP1 inactive | BoNTF LC inh 1 inactive | LF protease CP1 inactive
Cc1cc(C)c(NC(=O)C2CCCO2)c(C)c1NC(=O)C1CCCO1 (stereo not drawn)	BoNT-F LC inh 38 | BoNT-A LC CP1 inactive | BoNTF LC inh 1 inactive | LF protease CP1 inactive
COc1ccc(CNC(=O)N[C@@H](Cc2c[nH]c3ccccc23)C(=O)O)cc1	BoNT-F LC inh 77 | BoNT-A LC CP1 inactive | BoNTF LC inh 1 inactive | LF protease CP1 inactive
COc1ccc(CNC(=O)CCc2c(C)nc3ncnn3c2C)cc1	none (no result: Bead autofluor, BoNT-A LC inh2, BoNT-F LC inh, Anthrax LF inh2)
COC(=O)c1ccc(C(=O)OC)c(NC(=O)CN(C)Cc2ccc(Cl)c(Cl)c2)c1	BoNT-F LC inh 65.0, Anthrax LF inh2 36.6 | BoNT-A LC CP1 inactive | BoNTF LC inh 1 inactive | LF protease CP1 inactive
COc1cc(C(=O)COC(=O)c2ccc3c(c2)OCCO3)cc(OC)c1OC	none
